Compounds without any hit were thinned out: in the full panel of roughly 83,000, 20% have a hit.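 Cells were grown in 96-well plates and exposed to the test compound at a single concentration for 48 hours; results are reported as percent growth, with values below 10 considered active.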 A number with no mark means an inactive call. Activity calls are given as the source filed them.
Tested on: RXF 393 renal
Experiment: NCI-60 one-dose screen, 48 h (100 = growth as untreated, 0 = no growth, -100 = all killed)
Conditions: 10 µM unless noted

Row | Compound | growth
1 | C=CC(=O)Nc1cc(Nc2nccc(-c3cn(C)c4ccccc34)n2)c(OC)cc1N(C)CCN(C)C | -84.2% (active)
2 | C/C=C/C=N/NC(=S)Nc1ccccc1 | 119%
3 | CN1CC[C@H](c2c(O)cc(O)c3c(=O)cc(-c4ccccc4Cl)oc23)[C@H](O)C1 | -65.5% (active)
4 | CCc1nc(C(N)=O)c(Nc2ccc(N3CCC(N4CCN(C)CC4)CC3)c(OC)c2)nc1NC1CCOCC1 | -92.9% (active)
5 | C=CC(=O)N1CCC[C@H](n2c(=O)n(-c3ccc(Oc4ccccc4)cc3)c3c(N)ncnc32)C1 | 84.8%
6 | COCCN1CCN(Cc2ccc(-c3n[nH]c4c3C(=O)c3c(NC(=O)NN5CCOCC5)cccc3-4)cc2)CC1 | -87.4% (active)
7 | CC(C)(C)c1ccc(Cn2cc(CSc3nc4ccccc4s3)nn2)cc1 | 103%
8 | COc1ccc(-c2ccc3c(N4CCOC[C@@H]4C)nc(N4CCOC[C@@H]4C)nc3n2)cc1CO | -27.5% (active)
9 | COc1cc(N2CCC(N3CCN(C)CC3)CC2)ccc1Nc1ncnc(Nc2ccccc2S(=O)(=O)C(C)C)n1 | 133%
10 | COc1cccc(NC(=O)Nc2ccc(Nc3ncnc4sc5c(c34)CCN(C(=O)CCl)C5)cc2)c1 | 99.1%
11 | O=C(Nc1cnn2ccc(N3CCC[C@@H]3c3cc(F)ccc3F)nc12)N1CC[C@H](O)C1 | 80.7%
12 | CC(=O)NCC(=O)N1[C@@H]2CC[C@H]1c1ccc(Nc3ncc(C(F)(F)F)c(NC4CCC4)n3)cc12 | -12.8% [2.5 µM] (active)
13 | CO[C@@H](C)Cn1c(=O)n(C)c2cnc3ccc(-c4cncc(C(C)(C)O)c4)cc3c21 | -47.2% (active)
14 | C[C@@H](Oc1cc(C(=O)Nc2ccc(C(=O)N3CCN(C)CC3)cc2)nnc1N)c1c(Cl)ccc(F)c1Cl | 62.6%
15 | COc1ccc(-c2cnc(-c3ccc(Cl)cc3)[nH]2)cc1OC | 91.6%
16 | CC(C)(C)c1nc(-c2cccc(NS(=O)(=O)c3c(F)cccc3F)c2F)c(-c2ccnc(N)n2)s1 | 90%
17 | CCN(CC)c1cc2oc3cc(N)cc(=N)c-3nc2cc1C | 86.2%
18 | COC(=O)Nc1nc2ccc(C(=O)c3ccc(N(C)C4COC4)cc3)cc2[nH]1 | 22.1%
19 | CNC(=O)c1cc(COc2nnc(Nc3ccc(Cl)cc3)c3ccoc23)ccn1 | 43.1%
20 | CCN(CCCOc1ccc2c(Nc3cc(CC(=O)Nc4cccc(F)c4)[nH]n3)ncnc2c1)CCOP(=O)(O)O | 96.7%
21 | COc1cc2nccc(Oc3ccc(NC(=O)Nc4cc(C)on4)c(Cl)c3)c2cc1OC | -28.9% (active)
22 | CNC(=O)c1cc(Oc2cccc3nc(Nc4ccc(Cl)c(F)c4)ccc23)ccn1 | 8.19% (active)
23 | Cc1nc(NC(=O)N2CCC[C@H]2C(N)=O)sc1-c1ccnc(C(C)(C)C(F)(F)F)c1 | 25.6%
24 | COc1ccc(Nc2ncccc2NC(=O)c2cn(Cc3cccc(Oc4ccccc4)c3)nn2)cc1 | 79.6%
25 | CS(=O)(=O)CCNCc1ccc(-c2ccc3ncnc(Nc4ccc(OCc5cccc(F)c5)c(Cl)c4)c3c2)o1 | -73.9% (active)

Tested on: SF-268 CNS
Experiment: as above
Conditions: 10 µM unless noted

Row | Compound | growth
26 | CN1CCC(COc2cnc(-c3cccc(Cn4nc(-c5cccc(C#N)c5)ccc4=O)c3)nc2)CC1 | 67.2%
27 | COc1cc(OC)c(/C=C/S(=O)(=O)Cc2ccc(OC)c(NCC(=O)O)c2)c(OC)c1 | 30.3%
28 | O=C(NOC[C@H](O)CO)c1ccc(F)c(F)c1Nc1ccc(I)cc1F | 60.1%
29 | C=CCN1C(=O)c2cccc3c(-c4ccc5c(c4)ncn5C4CCCCC4)ccc(c23)C1=O | 72.4%
30 | Cc1cc(O)cc(-c2c(-c3ccnc(-c4cccnc4)c3)cnn2C)c1 | 72.8%
31 | O=[N+]([O-])c1cc(Br)cc2c1[nH]c1ccc(Br)cc12 | 73.4%
32 | COc1cc2ncnc(Oc3cccc(NC(=O)Nc4cc(C(C)(C)C(F)(F)F)on4)c3)c2cc1OC | 26.9%
33 | CCNC(=O)Nc1nc2ccc(Oc3ccnc(C(=O)NC)c3)cc2s1 | 92.8%
34 | COc1cccc2cc(-c3nc(C4CCC(C(=O)O)CC4)n4ncnc(N)c34)[nH]c12 (stereo not drawn) | 16.2%
35 | CN1CCN(c2nc(C3=C(c4c[nH]c5ccccc45)C(=O)NC3=O)c3ccccc3n2)CC1 | 95.1%
36 | Cc1cc2c(F)c(Oc3ncnn4cc(OC[C@@H](C)OC(=O)[C@H](C)N)c(C)c34)ccc2[nH]1 | 74.7%
37 | S=C(NCc1ccc2c(c1)OCO2)N1CCN(c2ncnc3c2oc2ccccc23)CC1 | 42.2%
38 | C=C1CC[C@@H]2[C@](C)(COC(C)=O)[C@H](OC(C)=O)CC[C@@]2(C)[C@@H]1C/C=C1/C(=O)OC[C@H]1OC(C)=O | 87.1%
39 | C=CC(=O)Nc1cc(Nc2nccc(-c3cn(C)c4ccccc34)n2)c(OC)cc1N(C)CCN(C)C | -15.6% (active)
40 | C/C=C/C=N/NC(=S)Nc1ccccc1 | 100%
41 | CN1CC[C@H](c2c(O)cc(O)c3c(=O)cc(-c4ccccc4Cl)oc23)[C@H](O)C1 | 4.21% (active)
42 | CCc1nc(C(N)=O)c(Nc2ccc(N3CCC(N4CCN(C)CC4)CC3)c(OC)c2)nc1NC1CCOCC1 | 38.3%
43 | C=CC(=O)N1CCC[C@H](n2c(=O)n(-c3ccc(Oc4ccccc4)cc3)c3c(N)ncnc32)C1 | 71.6%
44 | COCCN1CCN(Cc2ccc(-c3n[nH]c4c3C(=O)c3c(NC(=O)NN5CCOCC5)cccc3-4)cc2)CC1 | 6.61% (active)

Row | Compound | growth
45 | CC(C)(C)c1ccc(Cn2cc(CSc3nc4ccccc4s3)nn2)cc1 | 95.3%
46 | COc1ccc(-c2ccc3c(N4CCOC[C@@H]4C)nc(N4CCOC[C@@H]4C)nc3n2)cc1CO | 14.9%
47 | COc1cc(N2CCC(N3CCN(C)CC3)CC2)ccc1Nc1ncnc(Nc2ccccc2S(=O)(=O)C(C)C)n1 | 100%
48 | COc1cccc(NC(=O)Nc2ccc(Nc3ncnc4sc5c(c34)CCN(C(=O)CCl)C5)cc2)c1 | 91.3%
49 | O=C(Nc1cnn2ccc(N3CCC[C@@H]3c3cc(F)ccc3F)nc12)N1CC[C@H](O)C1 | 91%
50 | CC(=O)NCC(=O)N1[C@@H]2CC[C@H]1c1ccc(Nc3ncc(C(F)(F)F)c(NC4CCC4)n3)cc12 | 38.6% [2.5 µM]
51 | CO[C@@H](C)Cn1c(=O)n(C)c2cnc3ccc(-c4cncc(C(C)(C)O)c4)cc3c21 | 7.58% (active)
52 | C[C@@H](Oc1cc(C(=O)Nc2ccc(C(=O)N3CCN(C)CC3)cc2)nnc1N)c1c(Cl)ccc(F)c1Cl | 70.3%
53 | COc1ccc(-c2cnc(-c3ccc(Cl)cc3)[nH]2)cc1OC | 78%
54 | CC(C)(C)c1nc(-c2cccc(NS(=O)(=O)c3c(F)cccc3F)c2F)c(-c2ccnc(N)n2)s1 | 105%
55 | CCN(CC)c1cc2oc3cc(N)cc(=N)c-3nc2cc1C | 64.5%
56 | COC(=O)Nc1nc2ccc(C(=O)c3ccc(N(C)C4COC4)cc3)cc2[nH]1 | 41.5%
57 | CNC(=O)c1cc(COc2nnc(Nc3ccc(Cl)cc3)c3ccoc23)ccn1 | 14.2%
58 | CCN(CCCOc1ccc2c(Nc3cc(CC(=O)Nc4cccc(F)c4)[nH]n3)ncnc2c1)CCOP(=O)(O)O | 76%
59 | COc1cc2nccc(Oc3ccc(NC(=O)Nc4cc(C)on4)c(Cl)c3)c2cc1OC | 21.7%
60 | CNC(=O)c1cc(Oc2cccc3nc(Nc4ccc(Cl)c(F)c4)ccc23)ccn1 | 55.4%
61 | Cc1nc(NC(=O)N2CCC[C@H]2C(N)=O)sc1-c1ccnc(C(C)(C)C(F)(F)F)c1 | 54.2%
62 | COc1ccc(Nc2ncccc2NC(=O)c2cn(Cc3cccc(Oc4ccccc4)c3)nn2)cc1 | 82.3%
63 | CS(=O)(=O)CCNCc1ccc(-c2ccc3ncnc(Nc4ccc(OCc5cccc(F)c5)c(Cl)c4)c3c2)o1 | 8.76% (active)
